mHTT CaM bind – disrupts binding of mutant huntingtin to calmodulin; AID 1671202; actives 3.6% (n = 190,000); P42858; inhibition, % at 15 µM; AlphaScreen His-mHTT/GST-CaM binding, luminescence
Target sequence (P42858 whole entry, looked up, change not shown): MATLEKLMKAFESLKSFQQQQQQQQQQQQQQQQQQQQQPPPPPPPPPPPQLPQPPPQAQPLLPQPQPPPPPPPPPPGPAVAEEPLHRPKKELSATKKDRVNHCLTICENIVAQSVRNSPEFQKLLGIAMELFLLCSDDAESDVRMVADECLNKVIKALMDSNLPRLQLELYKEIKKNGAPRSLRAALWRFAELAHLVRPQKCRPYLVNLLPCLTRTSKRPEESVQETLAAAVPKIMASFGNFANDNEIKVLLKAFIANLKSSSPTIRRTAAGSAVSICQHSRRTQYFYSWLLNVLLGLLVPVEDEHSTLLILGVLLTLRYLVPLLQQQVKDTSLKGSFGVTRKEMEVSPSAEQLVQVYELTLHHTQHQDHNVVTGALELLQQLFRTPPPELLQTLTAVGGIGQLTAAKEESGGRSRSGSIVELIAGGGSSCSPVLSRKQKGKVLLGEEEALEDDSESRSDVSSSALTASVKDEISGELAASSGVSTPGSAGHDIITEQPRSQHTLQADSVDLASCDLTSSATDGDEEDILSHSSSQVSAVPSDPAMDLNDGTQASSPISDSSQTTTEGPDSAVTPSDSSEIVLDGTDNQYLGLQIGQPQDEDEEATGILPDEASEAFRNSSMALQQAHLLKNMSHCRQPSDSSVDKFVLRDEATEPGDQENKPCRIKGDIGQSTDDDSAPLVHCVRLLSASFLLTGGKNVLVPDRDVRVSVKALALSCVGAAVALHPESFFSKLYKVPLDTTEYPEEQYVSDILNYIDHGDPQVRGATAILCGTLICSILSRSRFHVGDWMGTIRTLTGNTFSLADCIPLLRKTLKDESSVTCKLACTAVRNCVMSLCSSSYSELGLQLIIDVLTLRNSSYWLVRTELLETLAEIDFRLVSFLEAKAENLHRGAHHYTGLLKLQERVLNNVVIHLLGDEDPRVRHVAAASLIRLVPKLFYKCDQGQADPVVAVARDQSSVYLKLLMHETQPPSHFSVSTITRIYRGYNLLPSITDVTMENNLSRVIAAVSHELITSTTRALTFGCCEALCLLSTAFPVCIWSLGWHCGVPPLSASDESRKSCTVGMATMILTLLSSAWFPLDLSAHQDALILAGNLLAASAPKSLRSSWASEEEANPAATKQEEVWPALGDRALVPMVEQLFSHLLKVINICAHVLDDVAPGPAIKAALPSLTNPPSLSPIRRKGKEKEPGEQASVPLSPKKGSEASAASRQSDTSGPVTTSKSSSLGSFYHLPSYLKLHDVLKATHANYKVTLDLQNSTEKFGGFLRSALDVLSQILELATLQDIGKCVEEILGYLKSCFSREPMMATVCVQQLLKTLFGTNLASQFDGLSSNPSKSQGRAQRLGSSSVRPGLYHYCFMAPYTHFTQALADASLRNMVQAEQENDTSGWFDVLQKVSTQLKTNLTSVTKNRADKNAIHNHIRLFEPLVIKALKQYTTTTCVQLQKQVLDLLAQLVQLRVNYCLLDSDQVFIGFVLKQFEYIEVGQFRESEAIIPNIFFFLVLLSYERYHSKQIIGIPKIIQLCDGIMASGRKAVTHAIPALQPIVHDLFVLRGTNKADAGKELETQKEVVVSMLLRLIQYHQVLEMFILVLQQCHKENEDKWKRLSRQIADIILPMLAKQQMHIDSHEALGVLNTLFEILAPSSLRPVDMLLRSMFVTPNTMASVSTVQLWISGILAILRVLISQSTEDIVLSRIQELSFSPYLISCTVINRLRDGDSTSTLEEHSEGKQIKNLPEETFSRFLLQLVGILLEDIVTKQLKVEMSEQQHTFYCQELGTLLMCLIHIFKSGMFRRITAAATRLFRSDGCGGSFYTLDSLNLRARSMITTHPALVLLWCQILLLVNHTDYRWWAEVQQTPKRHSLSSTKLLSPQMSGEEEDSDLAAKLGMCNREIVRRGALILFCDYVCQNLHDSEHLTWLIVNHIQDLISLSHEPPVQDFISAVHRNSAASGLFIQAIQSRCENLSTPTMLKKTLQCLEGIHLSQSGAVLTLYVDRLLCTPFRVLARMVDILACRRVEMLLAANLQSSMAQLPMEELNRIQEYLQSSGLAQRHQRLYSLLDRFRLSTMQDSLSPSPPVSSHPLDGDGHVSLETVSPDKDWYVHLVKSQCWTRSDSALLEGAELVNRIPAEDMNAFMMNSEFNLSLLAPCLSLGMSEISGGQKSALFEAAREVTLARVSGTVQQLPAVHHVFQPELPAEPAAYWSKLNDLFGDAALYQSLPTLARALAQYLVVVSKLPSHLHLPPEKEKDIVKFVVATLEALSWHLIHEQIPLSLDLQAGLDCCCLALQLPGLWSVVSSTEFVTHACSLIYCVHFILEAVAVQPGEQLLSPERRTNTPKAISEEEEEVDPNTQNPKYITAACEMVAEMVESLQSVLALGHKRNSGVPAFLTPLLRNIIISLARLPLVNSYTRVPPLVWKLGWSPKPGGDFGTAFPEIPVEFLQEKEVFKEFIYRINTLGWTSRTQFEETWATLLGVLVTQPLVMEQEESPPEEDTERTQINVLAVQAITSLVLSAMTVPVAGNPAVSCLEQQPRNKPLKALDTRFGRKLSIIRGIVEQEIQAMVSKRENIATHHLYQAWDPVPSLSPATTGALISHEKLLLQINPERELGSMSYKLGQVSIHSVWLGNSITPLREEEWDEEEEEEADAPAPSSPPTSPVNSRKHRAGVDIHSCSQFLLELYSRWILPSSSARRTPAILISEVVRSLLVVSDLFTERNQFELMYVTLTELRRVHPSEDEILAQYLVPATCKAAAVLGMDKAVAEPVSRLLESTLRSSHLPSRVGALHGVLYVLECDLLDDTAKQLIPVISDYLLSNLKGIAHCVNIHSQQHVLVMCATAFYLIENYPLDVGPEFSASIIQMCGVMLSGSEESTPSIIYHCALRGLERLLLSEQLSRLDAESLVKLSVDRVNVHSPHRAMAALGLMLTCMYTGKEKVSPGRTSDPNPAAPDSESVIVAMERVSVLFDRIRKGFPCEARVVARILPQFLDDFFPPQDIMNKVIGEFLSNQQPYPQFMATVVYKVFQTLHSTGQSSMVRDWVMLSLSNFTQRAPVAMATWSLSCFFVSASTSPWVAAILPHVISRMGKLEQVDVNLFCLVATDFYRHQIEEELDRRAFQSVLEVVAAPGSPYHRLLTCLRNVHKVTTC
Pf apPOL block – Pf-apPOL DNA polymerase inhibition; inhibition, % at 10 µM; actives 0.25% (n = 210,000); AID 1794808; Recombinant Pf-apPOL, molecular beacon fluorescence, 1.5 h
Each line names hits and unclear results; the compound was inactive in the other large screens; ! = not confirmed by another sample. Hits are enriched below; roughly 3.6% of the tested compounds scored in any of these assays. Cut-off read from the data, not from the text of the source: active = inhibition above about 50%; inactive = the rest.

O=C1c2ccccc2C(=O)c2c1oc1c3c(ccc21)OCN(Cc1ccccn1)C3	mHTT CaM bind 100
Fc1ccc(C2=CSC(N=Cc3ccco3)=NN2)cc1	mHTT CaM bind 68
CCCC(=O)NC(c1ccccc1)c1ccc2cccnc2c1O (stereo not drawn)	mHTT CaM bind 100.0
O=C(Nc1ccccc1)c1ccc(Cn2cncn2)cc1	none
CCCOc1nccnc1N1CCC(NS(=O)(=O)c2cnc[nH]2)C1 (stereo not drawn)	none
CC1CCc2c(cnc3c(C(=O)NCc4ccc5c(c4)OCO5)cnn23)C1 (stereo not drawn)	none
CC[C@H]1c2[nH]c3ccc(C(C)C)cc3c2[C@@H]2CCN3C(=O)CCC[C@H]1[C@H]23	mHTT CaM bind 71.3
N#CC1=C(N)OC(c2ccccc2)=C(n2cnc([N+](=O)[O-])c2)C1c1cccnc1 (stereo not drawn)	none
O=C(CC1(O)C(=O)N(Cc2ccc(Cl)cc2)c2ccccc21)c1cccc([N+](=O)[O-])c1 (stereo not drawn)	mHTT CaM bind 93
O=C(CN1C(=O)CC(c2ccccc2)=Nc2cccnc21)Nc1ccc(F)cc1F	none
O=C1/C(=C/c2cc([N+](=O)[O-])ccc2O)Sc2ccccc21	mHTT CaM bind 73
CCC(C)NC(=O)c1nc(-c2ccc(C)cc2)n2c1CCCCC2 (stereo not drawn)	none
COc1ccc(-c2csc(/C(C#N)=C/c3ccc(OC)c(OC)c3)n2)cc1	none
COc1cc(C2Nc3c(F)cccc3C3C=CCC32)cc(Br)c1OC (stereo not drawn)	none
CC(C)NC(=O)c1cncc(-c2ccc(F)cc2F)c1	Pf apPOL block 63
Cc1ccc(-n2ncc3c(=O)[nH]c(SCC(=O)N4CCCCC4)nc32)cc1C	none
OC(COCC1CC2CCC1C2)CN1CCN(C(c2ccccc2)c2ccccc2)CC1 (stereo not drawn)	mHTT CaM bind 62.3
O=C(NC1CC1)C1CCN(S(=O)(=O)c2ccc3[nH]c4c(c3c2)CCCCC4)CC1	none
OC1(C#CC#CC2(O)CCCCC2)CCCCC1	mHTT CaM bind 82.3
CC(C)(C)c1ccc(N2C(=O)CC(c3ccccc3)C2=O)cc1 (stereo not drawn)	none (no result: mHTT CaM bind)
CCOc1ccc(-c2c(C#N)c(N)nc(SCC(=O)c3ccc(C)cc3)c2C#N)cc1	none
O=c1nc(SCc2ccc(F)cc2)c2c(n1CC1CCCO1)CCC2 (stereo not drawn)	none
CN(CCCNC(=O)C1CCc2nc(N3CCCC3)ncc2C1)c1ccccc1 (stereo not drawn)	none
CC12C=CC(O1)C1C(=O)N(c3ccccc3C#N)C(=O)C12 (stereo not drawn)	none
O=C1N/C(=C\c2cn(Cc3ccc([N+](=O)[O-])cc3)c3ccccc23)C(=O)N1Cc1ccc(F)cc1	none
CNC1C(O)C(NC)C2OC3(O)C(=O)CC(C)OC3OC2C1O (stereo not drawn)	Pf apPOL block 83.0 (no result: mHTT CaM bind)
Ic1ccc(-c2csc(Nc3ccc4c(c3)OCO4)n2)cc1	mHTT CaM bind 62
O=C(CN1CC(c2nc(-c3cccnc3)no2)C1)Nc1cc(C(F)(F)F)ccc1Cl	none
N#CC1=C(S)NC2=C(C(=O)CCC2)C1Cc1ccccc1 (stereo not drawn)	mHTT CaM bind 59
O=C(C[C@H]1C(=O)N(c2ccccc2)C[C@@H]1Cc1ccccc1)Nc1ccc(Br)cc1	none
Cc1ccc(C)n1-c1ccc(S(N)(=O)=O)cc1	mHTT CaM bind 75
O=C(c1ccsc1)N1CCN(c2[nH]ncc2-c2ccccc2)CC1	mHTT CaM bind 63
Cc1cccc(CNC(=O)c2nn(C)c3c2CN(C(=O)C2CC2)CC3)c1	none
CCn1cc(/C=C2\C(=O)NC(=O)N(c3ccc(F)cc3)C2=O)c2ccccc21	none
CCOc1ccc(C2=C(CN(C)C)C(c3ccc(F)cc3)c3ccccc3O2)cc1 (stereo not drawn)	mHTT CaM bind 91
O=C(CNC(=O)C1CCCCC1)Nc1ccc(S(=O)(=O)Nc2ccccc2Cl)cc1	none
O=C(c1ccc2c(c1)CC(=O)N2Cc1ccccc1)N1CCN(c2ccccn2)CC1	mHTT CaM bind 54
O=C(Nc1cnn(Cc2ccc(Cl)c(Cl)c2)c1)c1cc2ccccc2oc1=O	none
CCCN1CCN(C(=O)C2CCN(c3cnn(CCC)c(=O)c3)CC2)CC1	none
COC(=O)c1cc(Nc2ccccc2OC)c2cccc(OC)c2n1	none
O=C(c1noc2c1CCCC2)N1CCC(N2CCCCC2)CC1	none
CN1CCCc2cc(CCNC(=O)C34CC5CC(CC(C5)C3)C4)ccc21	mHTT CaM bind 53
CC(C)NC(=O)N1CCCC(c2cccc(C(=O)NCc3ccccc3)c2)C1 (stereo not drawn)	none
Cc1cccc(C(=O)N2CCc3c(c(C(=O)NCc4ccc5c(c4)OCO5)nn3C)C2)c1	mHTT CaM bind 62
Cc1ccc(-c2nc3n(n2)C(=O)CC(c2ccco2)S3)cc1 (stereo not drawn)	none
O=c1c(NCCc2ccccn2)nc2ccncc2n1Cc1ccccc1	none
COc1cc(-c2cc(OC)c3c(C)oc(C)c3c(=O)c2)ccc1O	none
Cc1noc(-c2nn(C)c3c2CN(C(=O)CC2CCCCC2)CC3)n1	none
Cc1ccc(-c2cncc(C(=O)NCc3cccnc3)c2)cc1	none
CCCc1nnc(NC(=O)C(CC)Sc2nnnn2-c2ccccc2)s1 (stereo not drawn)	none
O=C(O)C=CC(=O)NCCc1ccc(Cl)cc1	none (no result: mHTT CaM bind)
COC(=O)CNC(=O)N1CCN(Cc2nc3cccnc3n2-c2ccccc2)CC1	none
CCn1c(N2CCC(C(=O)NCc3ccco3)CC2)cc(=O)n(C)c1=O	mHTT CaM bind 52
COc1ccc(CNc2ccccc2SC)cc1Br	none
COc1ccc(C2C(C#N)=C(N)Oc3cccc(O)c32)cc1 (stereo not drawn)	none
Cn1c(C(=O)N2CCN(c3ccc(F)cc3)CC2)cc2c1CCN(Cc1ccccc1)C2	mHTT CaM bind 85
COc1ccc(C2C(=C(O)c3ccc(F)cc3)C(=O)C(=O)N2CCN2CCOCC2)c(OC)c1 (stereo not drawn)	none
Cc1ccc(C)c(NS(=O)(=O)c2cn(C)c3ncccc23)c1	mHTT CaM bind 55, Pf apPOL block 91
Cc1ccc(Cl)c2c1C(=O)c1ccccc1C2=O	none
CC(C)Oc1cccc(C(=O)N2CCCC2)c1	none
CCCCC(=O)Nc1ccc(NC(=O)COc2ccccc2C)cc1OC	none
N#Cc1nc(COc2ccccc2Cl)oc1N1CCN(Cc2ccccc2)CC1	mHTT CaM bind 52.0
COc1ccc(-c2c(C)oc3cc(OC(=O)c4ccc5c(c4)OCO5)ccc3c2=O)cc1OC	none
CCSC1=C(C#N)C(Cc2ccccc2)C2=C(CCCC2=O)N1 (stereo not drawn)	none
CC(=O)OCC1OC=CC(OC(C)=O)C1OC(C)=O (stereo not drawn)	none (no result: mHTT CaM bind)
COc1ccccc1-c1ccc2oc(C3CCCN3C(=O)C(C)C)nc2c1 (stereo not drawn)	none
Cc1ccc(CNC(=O)C2(C)CCCN(C(=O)c3cccc(F)c3)C2)cc1 (stereo not drawn)	none
CCN(CC)c1nc(C)nc2sc(C(=O)Nc3cnc4ccccc4c3)c(C)c12	none
OCC1CCCN1Cc1c(F)cccc1Cl (stereo not drawn)	none
CCOc1cc2c(c([N+](=O)[O-])c1)NC(C(C)C)C1CC=CC21 (stereo not drawn)	mHTT CaM bind 73
Cc1cccc(OCC(=O)Nc2ccc(/C=C/C(=O)c3ccco3)cc2)c1	none
COc1ccc(OC)c(NC(=O)c2cc(S(=O)(=O)NCc3ccc(F)cc3)ccc2F)c1	none
Cc1ccc(-n2nc(C)c3c2OC(N)=C(C#N)C3c2ccco2)cc1 (stereo not drawn)	mHTT CaM bind 60
COc1ccc(NC(=O)CC(c2ccccc2)c2ccccc2)cc1OC	none
CC1CCN(Cc2csc(N3CCN(C(=O)Cc4ccccc4Cl)CC3)n2)CC1	none
